Test results: PubChem BioAssay (NCI)
This is part of a sample that, as a whole, favours compounds with a hit. Of some 83,000 tested, about 20% had one in any assay.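 Single-dose data. Exposure time 48 hours. Values below 10 considered active.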 Calls of active or inactive are those of the source.

What was measured:
Experiment in all cases: NCI-60 one-dose screen, 48 h (100 = growth as untreated, 0 = no growth, -100 = all killed)
Conditions in all cases: 10 µM unless noted
RPMI-8226 leukemia = test system: RPMI-8226 leukemia
OVCAR-8 ovarian = test system: OVCAR-8 ovarian
OVCAR-5 ovarian = test system: OVCAR-5 ovarian
OVCAR-4 ovarian = test system: OVCAR-4 ovarian
SK-OV-3 ovarian = test system: SK-OV-3 ovarian
IGROV1 ovarian = test system: IGROV1 ovarian
OVCAR-3 ovarian = test system: OVCAR-3 ovarian
HS 578T breast = test system: HS 578T breast
NCI/ADR-RES ovarian = test system: NCI/ADR-RES ovarian
T-47D breast = test system: T-47D breast

Measured: growth

CCCCN1C(=O)/C(=c2\sc3n(c2=O)C2C(NN=3)N(CC)C(=O)N2CC)c2cc(Cl)ccc21 (stereo not drawn)
inactive: RPMI-8226 leukemia 70.2% | OVCAR-8 ovarian 95.6% | OVCAR-5 ovarian 92.7% | OVCAR-4 ovarian 89.7% | SK-OV-3 ovarian 106% | IGROV1 ovarian 65.3% | OVCAR-3 ovarian 71.8% | HS 578T breast 66.9% | NCI/ADR-RES ovarian 79.4% | T-47D breast 75%

CCN1C(=S)N(CC)C2C1NN=C1SC(c3ccccc3)=CC(=O)N12 (stereo not drawn)
inactive: RPMI-8226 leukemia 107% | OVCAR-8 ovarian 99.4% | OVCAR-5 ovarian 107% | OVCAR-4 ovarian 115% | SK-OV-3 ovarian 110% | IGROV1 ovarian 109% | OVCAR-3 ovarian 119% | HS 578T breast 114% | NCI/ADR-RES ovarian 99.6% | T-47D breast 108%

C#C[C@]1(O)CC[C@H]2[C@@H]3CC=C4c5sc(Nc6ccc(Cl)cn6)nc5CC[C@]4(C)[C@H]3CC[C@@]21C
active: RPMI-8226 leukemia -21.2% | HS 578T breast -2.9%
inactive: OVCAR-8 ovarian 49.6% | OVCAR-5 ovarian 75.8% | OVCAR-4 ovarian 65.3% | SK-OV-3 ovarian 35.9% | IGROV1 ovarian 71.5% | OVCAR-3 ovarian 74.3% | NCI/ADR-RES ovarian 54.1% | T-47D breast 68.8%

COc1ccc(/C=C2\SC(=Nc3cc(C)on3)NC2=O)cc1
inactive: RPMI-8226 leukemia 98.2% | OVCAR-8 ovarian 102% | OVCAR-5 ovarian 97.6% | OVCAR-4 ovarian 109% | SK-OV-3 ovarian 113% | IGROV1 ovarian 99.2% | OVCAR-3 ovarian 116% | HS 578T breast 96.9% | NCI/ADR-RES ovarian 98.6% | T-47D breast 104%

Cc1cc(C(NC(=O)CCCCCNc2cccc3c2C(=O)N(C2CCC(=O)NC2=O)C3=O)c2cccnc2)c(O)c2ncccc12 (stereo not drawn)
inactive: RPMI-8226 leukemia 14.6% | OVCAR-8 ovarian 11.1% | OVCAR-5 ovarian 49.8% | OVCAR-4 ovarian 19.4% | SK-OV-3 ovarian 25.4% | OVCAR-3 ovarian 14.2% | NCI/ADR-RES ovarian 79.6% | T-47D breast 12.1%
active: IGROV1 ovarian 9.13% | HS 578T breast 1.22%

CN1C(=S)N(C)C2C1NN=C1SC(c3ccccc3)=CC(=O)N12 (stereo not drawn)
inactive: RPMI-8226 leukemia 93.9% | OVCAR-8 ovarian 94.4% | OVCAR-5 ovarian 103% | OVCAR-4 ovarian 85.7% | SK-OV-3 ovarian 102% | IGROV1 ovarian 97.5% | OVCAR-3 ovarian 107% | HS 578T breast 107% | NCI/ADR-RES ovarian 97.6% | T-47D breast 69.5%

CCCC(=O)NC(c1cccnc1)c1cc(C)c2cccnc2c1O (stereo not drawn)
active: OVCAR-3 ovarian -0.275%
inactive: RPMI-8226 leukemia 53.5% | OVCAR-8 ovarian 14% | OVCAR-5 ovarian 53.6% | OVCAR-4 ovarian 29.7% | SK-OV-3 ovarian 43.4% | IGROV1 ovarian 30.6% | HS 578T breast 71.8% | NCI/ADR-RES ovarian 23.7% | T-47D breast 29.7%

CC(=NNc1ncnc2ccccc12)c1ccc(S(C)(=O)=O)cc1
inactive: RPMI-8226 leukemia 98.6% | OVCAR-8 ovarian 98.2% | OVCAR-5 ovarian 111% | OVCAR-4 ovarian 122% | SK-OV-3 ovarian 102% | IGROV1 ovarian 96.5% | OVCAR-3 ovarian 118% | HS 578T breast 95.3% | NCI/ADR-RES ovarian 103% | T-47D breast 103%

Clc1ccc2oc3c(OCCCn4ccnc4)c4ccccc4nc3c2c1
inactive: RPMI-8226 leukemia 67% | OVCAR-8 ovarian 44.3% | OVCAR-5 ovarian 73.5% | OVCAR-4 ovarian 74.5% | SK-OV-3 ovarian 112% | IGROV1 ovarian 55% | OVCAR-3 ovarian 101% | HS 578T breast 87.8% | NCI/ADR-RES ovarian 56.4% | T-47D breast 74.6%

N#Cc1c(-c2ccc(Cl)cc2)nc(SCc2ccccc2)nc1N1CCNCC1
inactive: RPMI-8226 leukemia 23% | OVCAR-8 ovarian 65.6% | OVCAR-5 ovarian 92.1% | OVCAR-4 ovarian 85.2% | SK-OV-3 ovarian 113% | IGROV1 ovarian 46.9% | OVCAR-3 ovarian 50% | HS 578T breast 91.1% | NCI/ADR-RES ovarian 65.6% | T-47D breast 65.6%

COc1cc(OC)c(S(=O)(=O)NNC(=O)c2ccncc2)cc1C(=O)/C=C/c1ccc(C)cc1
inactive: RPMI-8226 leukemia 20.3% | OVCAR-8 ovarian 88.3% | OVCAR-5 ovarian 110% | OVCAR-4 ovarian 91.3% | SK-OV-3 ovarian 101% | IGROV1 ovarian 72.7% | OVCAR-3 ovarian 81% | HS 578T breast 80.5% | NCI/ADR-RES ovarian 107% | T-47D breast 72.7%

COc1ccc(/C=C/C(=O)c2ccc(NC(=O)CSc3nnc(-c4ccc5nc(-c6ccc(Cl)cc6)[nH]c5c4)o3)cc2)cc1
inactive: RPMI-8226 leukemia 64.4% | OVCAR-8 ovarian 79.5% | OVCAR-5 ovarian 107% | OVCAR-4 ovarian 103% | SK-OV-3 ovarian 106% | IGROV1 ovarian 95.3% | OVCAR-3 ovarian 111% | HS 578T breast 94.7% | NCI/ADR-RES ovarian 107% | T-47D breast 78%

Cn1ccnc1C(=O)/C=C/c1ccc(NC(=O)Nc2ccccc2)cc1
active: RPMI-8226 leukemia 8.95% | OVCAR-8 ovarian -1.17% | OVCAR-3 ovarian 6.45% | HS 578T breast 5.48%
inactive: OVCAR-5 ovarian 14.8% | OVCAR-4 ovarian 42.7% | SK-OV-3 ovarian 13.3% | IGROV1 ovarian 19.2% | NCI/ADR-RES ovarian 22.2% | T-47D breast 15.7%

CN(C)S(=O)(=O)c1oc(-c2ccccc2)nc1C#N
inactive: RPMI-8226 leukemia 76% | OVCAR-8 ovarian 94.4% | OVCAR-5 ovarian 100% | OVCAR-4 ovarian 99.7% | SK-OV-3 ovarian 136% | IGROV1 ovarian 38.8% | OVCAR-3 ovarian 62.4% | HS 578T breast 107% | NCI/ADR-RES ovarian 107% | T-47D breast 59.6%

O=C(N/N=C/c1ccc([N+](=O)[O-])s1)c1[nH]c2ccc(Br)cc2c1-c1ccccc1
inactive: OVCAR-5 ovarian 27.9% | OVCAR-4 ovarian 55.9% | SK-OV-3 ovarian 45.8% | IGROV1 ovarian 24.4% | OVCAR-3 ovarian 24.1% | HS 578T breast 11.6% | NCI/ADR-RES ovarian 17.3% | T-47D breast 59.7%
active: RPMI-8226 leukemia 0.935% | OVCAR-8 ovarian -8.62%

COC(=O)C(C)NS(=O)(=O)/N=C1\NC(=O)NC1=C(Cl)Cl (stereo not drawn)
inactive: RPMI-8226 leukemia 104% | OVCAR-8 ovarian 100% | OVCAR-5 ovarian 98.8% | OVCAR-4 ovarian 113% | SK-OV-3 ovarian 119% | IGROV1 ovarian 104% | OVCAR-3 ovarian 117% | HS 578T breast 107% | NCI/ADR-RES ovarian 105% | T-47D breast 107%

CC(C)(C)Nc1nc2c(OCCc3ccccc3)cccn2c1-c1ccc(O)cc1
inactive: RPMI-8226 leukemia 19% | OVCAR-8 ovarian 65.9% | OVCAR-5 ovarian 70.2% | OVCAR-4 ovarian 65% | SK-OV-3 ovarian 110% | IGROV1 ovarian 75.4% | OVCAR-3 ovarian 74.9% | HS 578T breast 86.7% | NCI/ADR-RES ovarian 50.4% | T-47D breast 35.9%

Clc1ccc2oc3c(NCCCn4ccnc4)c4ccccc4nc3c2c1
inactive: RPMI-8226 leukemia 37.6% | OVCAR-8 ovarian 43.4% | OVCAR-5 ovarian 50.1% | OVCAR-4 ovarian 63% | SK-OV-3 ovarian 93.9% | IGROV1 ovarian 36.5% | OVCAR-3 ovarian 76.7% | HS 578T breast 61.7% | NCI/ADR-RES ovarian 41.2% | T-47D breast 88.9%

COc1cccc(-c2nn(-c3ccccc3)cc2-c2ccnc(N3CCN(C(=O)c4ccccc4)CC3)c2)c1
inactive: RPMI-8226 leukemia 47.7% | OVCAR-8 ovarian 56.4% | OVCAR-5 ovarian 112% | OVCAR-4 ovarian 77.9% | SK-OV-3 ovarian 118% | IGROV1 ovarian 76% | HS 578T breast 100% | NCI/ADR-RES ovarian 43.4% | T-47D breast 50.3%

N#Cc1ccc(C(=O)CSc2nc(Nc3ccc(S(N)(=O)=O)cc3)c3ccccc3n2)cc1
inactive: RPMI-8226 leukemia 101% | OVCAR-8 ovarian 109% | OVCAR-5 ovarian 110% | OVCAR-4 ovarian 113% | IGROV1 ovarian 110% | OVCAR-3 ovarian 119% | HS 578T breast 103% | NCI/ADR-RES ovarian 111% | T-47D breast 103%

CCN(CC)c1ccc(C=O)c(OCc2cn(CC(=O)Nc3ccc(Cl)cc3)nn2)c1
inactive: RPMI-8226 leukemia 57.9% | OVCAR-8 ovarian 75.3% | OVCAR-5 ovarian 91% | OVCAR-4 ovarian 70.4% | SK-OV-3 ovarian 86.8% | IGROV1 ovarian 74.7% | OVCAR-3 ovarian 83.5% | HS 578T breast 87.8% | NCI/ADR-RES ovarian 84.2% | T-47D breast 59.8%
